Laboratory results as given in PubChem BioAssay AID588852 (The Scripps Research Institute Molecular Screening Center, 2011).
The whole screen tested about 360,000 compounds, of which about 4,600 (1.3%) were called active. The sample holds actives, similar compounds and a random draw of the others, so the mix is not that of the screen.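 The calls were made as follows: active = percent inhibition above its own plate's cutoff, namely the mean of that plate's compound wells plus 3 SD; inactive = the rest.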

Molecular target: Muscarinic acetylcholine receptor M1 (Homo sapiens) (UniProt P11229)
Assay: human M1 muscarinic receptor antagonists, primary screen, CHO-K1 cells, Fluo-8 calcium fluorescence, 1536-well (AID 588852);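 also: peak over basal fluorescence ratio during 140 s after agonist addition; 0% = ACh EC80 plus DMSO and 100% = DMSO alone without agonist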
Settings: CHO-K1 hM1, Fluo-8 calcium fluorescence, ACh EC80 antagonist; at 3 µM; stronger effect = higher value

Chain of Muscarinic acetylcholine receptor M1 (Homo sapiens) (P11229 whole entry, looked up): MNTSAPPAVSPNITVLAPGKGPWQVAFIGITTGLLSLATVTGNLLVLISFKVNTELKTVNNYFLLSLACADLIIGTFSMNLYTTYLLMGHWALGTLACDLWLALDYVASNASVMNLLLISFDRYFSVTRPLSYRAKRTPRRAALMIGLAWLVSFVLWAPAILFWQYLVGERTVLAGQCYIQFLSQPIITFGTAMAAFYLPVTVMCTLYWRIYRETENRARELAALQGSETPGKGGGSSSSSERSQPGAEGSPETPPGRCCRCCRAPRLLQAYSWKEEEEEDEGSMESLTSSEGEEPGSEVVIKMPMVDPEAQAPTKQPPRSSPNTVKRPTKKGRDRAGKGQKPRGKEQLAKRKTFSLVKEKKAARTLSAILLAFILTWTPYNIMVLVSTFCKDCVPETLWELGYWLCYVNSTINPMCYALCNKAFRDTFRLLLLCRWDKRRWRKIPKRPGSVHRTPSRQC

SMILES | inhibition
COc1ccc([N+](=O)[O-])cc1C1NN=C(c2cccc3ccccc23)S1 (stereo not drawn) | -11% (inactive)
C[C@@H]1CN([C@H](C)CO)C(=O)c2cc(-c3ccc(F)cc3)cnc2O[C@H]1CN(C)C(=O)c1ccc(F)cc1 | -3.76% (inactive)
S=C(Nc1ccccc1)Nc1ccc2ccccc2c1 | -3.01% (inactive)
c1ccc2cc(OCCN3CCCC3)ccc2c1 | -1.41% (inactive)
COc1ccccc1C(=O)NN1C(=O)C2C3C=CC(O3)C2C1=O (stereo not drawn) | 1.11% (inactive)
O=C(NCCCO)c1cc2c([nH]c3ccccc32)c(-c2ccc(F)cc2)n1 | 1.06% (inactive)
COc1ccc(OC)c(C2C3=C(N=c4s/c(=C\c5cccc(O)c5)c(=O)n42)c2ccccc2CC3)c1 (stereo not drawn) | -14.9% (inactive)
Cc1cc([N+](=O)[O-])nn1CC(=O)Nc1ccc(Cc2ccncc2)cc1 | 28.3% (active)
CCOC1=C2[C@H]([C@H]3C(=O)N(c4ccccc4)C(=O)[C@H]3C1)[C@@H](c1ccccc1)N(S(=O)(=O)c1ccc(C)cc1)[C@H]2c1ccccc1 | -3.55% (inactive)
COc1ccc(C(CCN(Cc2ccc(OC)c(OC)c2)C(=O)CCl)c2ccccc2)cc1 (stereo not drawn) | -0.77% (inactive)
Cc1cccc(-c2nc3ccc(C(=O)NCCN4CCN(C)CC4)cc3nc2-c2cccc(C)c2)c1 | 46.9% (active)
O=C(CSc1nnc(-c2ccco2)o1)NCC(=O)c1ccccc1 | -3.08% (inactive)
O=C(Nc1ccncc1)c1cc2ccccc2o1 | 11.1% (active)
C=CCSc1nsc(NC(=O)Nc2cccc(C(C)=O)c2)n1 | 38.7% (active)
COc1ccc(-n2c(=O)[nH]c3cc(C(=O)NCCc4ccc(OC)c(OC)c4)ccc3c2=O)c(OC)c1 | -8.11% (inactive)
CN(C(=O)CN1CCN(c2cc(-c3ccc(OCc4ccccc4)cc3)ncn2)CC1)c1ccccc1 | 30.1% (active)
CC(=O)Nc1cc(-c2ccccc2N(C)C)cn2c(-c3ccc(F)c(Cl)c3)cnc12 | -16.4% (inactive)
O=C(CSc1nnc2c(n1)[nH]c1ccccc12)NC1CCCCC1 | -3.99% (inactive)
O=C(N/N=C/c1ccc(OCC2COCCO2)cc1)c1ccc(Br)cc1 (stereo not drawn) | -0.51% (inactive)
CCN1CCN(CCNC(=O)c2ccc3c(c2)NC(=O)/C(=C\c2cccc(Cl)c2)S3)CC1 | 3.02% (inactive)
COCCNc1nc(NCc2ccc(NC(C)=O)cc2)c2sccc2n1 | -8.59% (inactive)
COC(=O)c1ccc2nc(-c3cccc(Br)c3)c(Cc3ccc(OC)cc3C)n2c1 | -41.3% (inactive)
COc1ccccc1-c1cc2nc(NCc3cccc(Cl)c3)ccn2n1 | -15.4% (inactive)
CC(C)OCC(O)CN1CCN(C(c2ccccc2)c2ccccc2)CC1 (stereo not drawn) | 24.4% (inactive)

SMILES | inhibition
Cc1cccc(CN2CCN(C3CN(Cc4cn(Cc5ccccc5F)nn4)S(=O)(=O)C3)CC2)c1 (stereo not drawn) | -4.3% (inactive)
O=C(O)C(c1ccccc1)C1(O)CCCCC1 (stereo not drawn) | -17.6% (inactive)
CC(C)(C)c1ccc(CCC2OCC(CN3CCOCC3)O2)cc1 (stereo not drawn) | -5.48% (inactive)
CC1CN(C(=O)c2ccc3c(c2)OCO3)OC(c2ccccc2)O1 (stereo not drawn) | 1.63% (inactive)
CCCCNc1c(-c2ccc(OC)c(Sc3ccc(OC)cc3)c2)nc2ccc(Cl)cn12 | 19.9% (inactive)
Fc1ccc(-n2c(Cc3ccccc3)nnc2SCc2nc(-c3ccc(Cl)cc3)no2)cc1 | -1.38% (inactive)
COc1ccc(-c2nc3c(s2)CCc2onc(-c4ccc(OC)cc4)c2-3)cc1 | -8.59% (inactive)
CN(Cc1ccccc1)C(=O)CCC1CCN(C(=O)c2ccco2)CC1 | 31.3% (active)
COC(=O)c1ccc(CNC(=O)c2ccc(S(=O)(=O)N3CCCCCC3)cc2)cc1 | -11.2% (inactive)
Nc1nc2c(ncn2[C@@H]2O[C@H](CNS(=O)(=O)N3CCc4ccccc4C3)[C@@H](O)[C@H]2O)c(=O)[nH]1 | -4.64% (inactive)
CN1CCN(C(=O)N2c3ccccc3CCc3ccccc32)CC1 | 96.2% (active)
O=C1CCCC2=C1C(c1cccs1)n1nc(SCc3ccccc3)nc1N2 (stereo not drawn) | -6.44% (inactive)
CCC1=Nc2cc(C(=O)NCCCN3CCOCC3)ccc2Sc2ccc(Br)cc21 | 1.43% (inactive)
CCOC(=O)C1=CCC(c2ccc(F)cc2)N(S(=O)(=O)c2ccc(C)cc2)C1 (stereo not drawn) | 34% (active)
Cc1ccc(NC(=O)CN(C)C(=O)c2cccc(S(=O)(=O)N3CCCC3)c2)cc1 | -6.53% (inactive)
CCN(CC)S(=O)(=O)c1ccc(N(C)Cc2ccc(C(F)(F)F)cc2)nc1 | 61.2% (active)
COc1ccc2cc(C(=O)NCC3CCCO3)[nH]c2c1 (stereo not drawn) | -11.4% (inactive)
CC(C)C(=O)Nc1nnc(SCC(=O)N2C(C)CCCC2C)s1 (stereo not drawn) | -9.39% (inactive)
CC1=C2C(=O)OC(c3ccoc3)C2(C)CCC1 (stereo not drawn) | -3.46% (inactive)
Cc1ccc(N(C(=O)c2sc(C)nc2C)C(C(=O)NC(C)(C)C)c2ccncc2)cc1 (stereo not drawn) | -4.9% (inactive)
Cc1ccc(S(=O)(=O)N2CCN(C)CC2)cc1 | -16.6% (inactive)
CC(C)CN(C(=O)c1ccc2c(c1)OCO2)C1CCS(=O)(=O)C1 (stereo not drawn) | 6.67% (inactive)
CCOC(=O)c1ccc(-c2ccc3ncnc(N(C)Cc4sccc4C)c3c2)o1 | -1.82% (inactive)
Cc1ccc(C)c(NC(=O)CN(C)C(=O)COc2ccc3ccccc3c2)c1 | -15% (inactive)

SMILES | inhibition
COc1ccccc1C1SCCN1C(=O)c1ccc([N+](=O)[O-])cc1 (stereo not drawn) | 62% (active)
Nc1ncnc2c1ncn2[C@@H]1O[C@H](C(=O)N2CCSC2)[C@@H](O)[C@H]1O | -21.6% (inactive)
COc1ccc(CN(CC(=O)NC2CCCC2)C(=O)CCC(=O)Nc2cc(C)on2)cc1 | -0.71% (inactive)
CCCCNc1c(-c2cccc(Sc3ccc(OC)cc3)c2)nc2ccccn12 | 36.9% (active)
CCN(CC(=O)N1CCCC1)S(=O)(=O)c1ccc(F)cc1 | -13% (inactive)
CC(=O)Nc1cccc(-c2ccnc3c2CC(C)(C(=O)NCc2ccccc2)O3)c1 (stereo not drawn) | -11.3% (inactive)
Cc1cccc(CN2CCC(n3nccc3NC(=O)c3ccccc3C)CC2)n1 | -7.86% (inactive)
COc1ccc(Cl)cc1-c1cc(C(=O)Nc2cc(OC)c(OC)c(OC)c2)[nH]n1 | 0.33% (inactive)
NC(Cc1ccc(F)cc1)c1csc(Nc2nncc3ccccc23)n1 (stereo not drawn) | -3.42% (inactive)
CCN1CCC2(CC1)N=C(c1ccc(F)cc1)C(=S)N2C(=O)c1ccc(C)cc1 | 90.6% (active)
COc1ccccc1NC(=S)N1CCN(C(c2ccccc2)c2ccccc2)CC1 | 53.1% (active)
CC(=O)N1CCCc2cc(S(=O)(=O)CCC(=O)N3CCN(c4ccccc4)CC3)ccc21 | -7.27% (inactive)
Cc1cc(C)c(C)c(S(=O)(=O)Nc2cccnc2)c1C | -12.2% (inactive)
O=C(NCc1ccccc1Cl)C1CCN(S(=O)(=O)N2CCOCC2)CC1 | 0.29% (inactive)
Cc1ccccc1OCC(=O)Nc1ccc(N2CCN(C(=O)C(C)C)CC2)c(Cl)c1 | 34.5% (active)
CC(C)c1ccc2oc(=O)cc(CN3CCN(Cc4ccccc4)CC3)c2c1 | -7.34% (inactive)
CCCCN1C(=O)/C(=C2/C=CC=CN2C)SC1=S | 37.9% (active)
Cc1ccc(OCCCCN2CCCCC2)c(Br)c1 | 22.6% (inactive)
Cn1cncc1COC(=O)c1ccc(Cl)cc1 | 88.4% (active)
COCCNc1nc(Nc2ccccc2Cl)c2sc(-c3ccccc3)cc2n1 | -5.82% (inactive)
CCCCCCCCCCOC(=O)Cn1c(COc2ccc(C)cc2)[n+](C)c2ccccc21 | 30.8% (inactive)
CCOc1ccc2[nH]c(=S)sc2c1 | -3.12% (inactive)
O=C(Cc1ccc(Cl)cc1)NC(=S)Nc1ccccc1O | 64.7% (active)
Cc1ccccc1NC(=O)Cc1nc(COC(=O)CNC(=O)c2ccc(Cl)cc2Cl)cs1 | -13% (inactive)

SMILES | inhibition
O=C(CCCOc1ccc(Cl)cc1Cl)NNC(=O)C1CCC1 | -17.9% (inactive)
O=C(NCc1ccccc1Cl)C1CCN(c2ncnc3c2nc2n3CCCCC2)CC1 | -5.23% (inactive)
CCN1CCC(O)(/C=C/c2ccc(C)cc2)C(C(=O)/C=C/c2ccc(C)cc2)C1 (stereo not drawn) | 5.04% (inactive)
CC(=O)c1ccc(S(=O)(=O)Nc2ccc(C(=O)NCC(c3ccccc3)N(C)C)cc2)cc1 (stereo not drawn) | 16.4% (inactive)
O=C(Nc1c2c(nn1-c1ccccc1)CS(=O)(=O)C2)C1CCCC1 | -10.8% (inactive)
C/C(=N\NC(=O)NC1CCCCC1)c1ccc(OC(F)F)cc1OC(F)F | 3.51% (inactive)
O=C(NCC1CCCO1)c1ccccc1-c1nc(-c2ccccc2Cl)no1 (stereo not drawn) | 6.15% (inactive)
CN(Cc1ccccc1)CC(O)COc1ccc(CNCc2cc3ccccc3s2)cc1 (stereo not drawn) | 15.1% (inactive)
CCOC(=O)[C@H]1[C@H]2COc3ccc(C)cc3[C@@H]2N2C(=O)CN(Cc3ccc(F)cc3)C(=O)[C@@]12C | 35.9% (active)
CS(=O)(=O)c1ccccc1C(=O)Nc1ccc2sccc2c1 | -10.3% (inactive)
C/C(O)=C\c1nc(=O)c2c(C)cc(C)nc2n1-c1ccccc1 | -3.66% (inactive)
C=CCOc1ccc(/C=C/C(=O)OCC(=O)NCC2CCCO2)cc1 (stereo not drawn) | -1.61% (inactive)
CCCc1nnc(SCC(=O)Nc2ccc(C(=O)OCC)cc2)o1 | 9% (inactive)
CCCOc1ccc(F)cc1-c1cc(C(=O)NCc2ccc(F)cc2)[nH]n1 | 1.58% (inactive)
CCOc1ccc2[nH]c(=O)c(CN(CCCO)S(=O)(=O)c3ccc(F)cc3)cc2c1 | -1.99% (inactive)
Cc1onc(-c2ccccc2)c1-c1nnc(COC(=O)c2ccc(N(C)C)cc2)o1 | 99.9% (active)
O=C1OC(Cc2ccccc2)C(c2ccccc2)C1=O (stereo not drawn) | -4.64% (inactive)
Cn1ccnc1SCC(=O)Nc1ccc2c(c1)OCCO2 | -13.9% (inactive)
Cc1ccc(O)c(NC(=S)NC(=O)COc2ccc(Br)cc2)c1 | 34.7% (active)
CN(Cc1ccccc1)C(=O)COc1ccccc1 | 1.72% (inactive)
NC(c1ccccc1)c1csc(NC(=O)Nc2cccc(C(F)(F)F)c2)n1 (stereo not drawn) | 6.11% (inactive)
